Reference: PubChem BioAssay
Activity calls are given as the source filed them. The rule behind the calls is not given here.

Biological target: Pantothenate synthetase (Mycobacterium tuberculosis (strain ATCC 25618 / H37Rv)) (UniProt P9WIL5)
Assay: Coupled enzyme confirmation of inhibitors against recombinant Mtb PanC (AID 375);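 note: 0% = full reaction with vehicle and 100% = no enzyme background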
Settings: coupled enzyme assay; at 10 µM, active compounds read high

Chain of Pantothenate synthetase (Mycobacterium tuberculosis (strain ATCC 25618 / H37Rv)) (P9WIL5 whole entry, looked up): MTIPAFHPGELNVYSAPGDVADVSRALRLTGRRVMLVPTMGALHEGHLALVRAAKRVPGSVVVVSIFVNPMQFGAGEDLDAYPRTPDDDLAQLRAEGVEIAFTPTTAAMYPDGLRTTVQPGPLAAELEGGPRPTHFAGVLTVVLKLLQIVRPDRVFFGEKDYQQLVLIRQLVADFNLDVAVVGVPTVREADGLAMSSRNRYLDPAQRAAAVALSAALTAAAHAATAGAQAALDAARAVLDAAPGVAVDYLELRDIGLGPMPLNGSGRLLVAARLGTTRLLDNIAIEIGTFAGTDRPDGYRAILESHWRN

| SMILES | inhibition |
| --- | --- |
| CCOC(=O)c1ccccc1NC(=O)CSc1nc2c(c(=O)n(C)c(=O)n2C)n1C | 0% (inactive) |
| COCCn1c(NCc2ccc(C)cc2)nc2c1c(=O)[nH]c(=O)n2C | 10% (inactive) |
| O=C(NCCN1CCOCC1)c1ccc2c(c1)N(Cc1ccccc1)C(=O)CS2 | 0% (inactive) |
| CCOc1ccccc1NC(=O)C1CCCN(S(=O)(=O)c2cccc3cccnc23)C1 (stereo not given) | 6% (inactive) |
| Oc1cnc2ccccc2c1CN1CCOCC1 | 4% (inactive) |
| O=C(Cn1ccc2ccccc2c1=O)NCCC(=O)N1CCN(C2CCCCC2)CC1 | 5% (inactive) |
| COCc1ccccc1Cn1cnc2c1c(=O)n(C)c(=O)n2C | 3% (inactive) |
| CCN(CC)C1CCCCC1NS(=O)(=O)c1ccc(Cl)cc1 (stereo not given) | 0% (inactive) |
| Cc1ccc(Cl)cc1N1CCN(C(=O)C2CCCN(S(=O)(=O)c3cnc[nH]3)C2)CC1 (stereo not given) | 0% (inactive) |
| COc1ccc(/C=C/C(=O)Nc2ccccc2C(=O)O)cc1OC | 0% (inactive) |
| CN(C)C(CNc1nnnn1-c1ccccc1)c1ccco1 (stereo not given) | 2% (inactive) |
| COc1oc(-c2ccccc2)nc1C(F)(F)F | 0% (inactive) |
| COc1ccc(NC(=O)N2CCN(c3nc(-c4cccc(OC)c4)cs3)CC2)cc1 | 0% (inactive) |
| O=C1CCCC(O)=C1C=Nc1ccc2c(c1)oc1ccccc12 | 3% (inactive) |
| Cc1ccc(-c2nc3ccccc3[nH]2)s1 | 0% (inactive) |
| O=c1[nH]c(=O)n(C2CCCCCC2)c(O)c1C=NCc1ccc(F)cc1 | 4% (inactive) |
| CCOCCOc1nc2c(c(=O)n(C)c(=O)n2C)n1Cc1ccc(C)cc1 | 0% (inactive) |
| O=C(Nc1cccc2ccccc12)c1cnccn1 | 0% (inactive) |
| O=C(CS(=O)(=O)c1cn(Cc2ccc(F)cc2)c2ccccc12)N1CCCCC1 | 0% (inactive) |
| CC(n1cnnn1)C12CC3CC(CC(C3)C1)C2 (stereo not given) | 8% (inactive) |

| SMILES | inhibition |
| --- | --- |
| CCOC(=O)CNS(=O)(=O)c1c(C)noc1C | 0% (inactive) |
| COc1ccccc1S(=O)(=O)Cc1ccc(C(=O)NCCN2CCCCCC2)o1 | 0% (inactive) |
| COc1cc(-c2nnc(SCC(=O)c3ccc(C)cc3)o2)cc(OC)c1OC | 0% (inactive) |
| O=C1CN(c2ccccc2F)C(=O)CN1c1ccccc1F | 0% (inactive) |
| COc1ccc(S(=O)(=O)CCC(=O)O)cc1 | 6% (inactive) |
| Cc1ccc(-c2nnc(-c3ccc(Br)cc3)o2)o1 | 0% (inactive) |
| COc1cccc(-c2cc(C(F)(F)F)n3ncc(C(=O)O)c3n2)c1 | 0% (inactive) |
| CCOc1ccc(CCNC(=O)CCc2nc(-c3ccc(OC)cc3)no2)cc1OCC | 0% (inactive) |
| COc1ccccc1Cn1c(-c2ccco2)nc2nc3ccccc3nc21 | 0% (inactive) |
| CC(O)CN(Cc1cccc(Cl)c1)CC(C)O (stereo not given) | 5% (inactive) |
| Cc1cc(C(=O)NCCCN2CCN(C3CCCCC3)CC2)n(-c2ccccc2)n1 | 4% (inactive) |
| c1coc(-c2nnc(-c3cccs3)o2)c1 | 16% (inactive) |
| CC1CCN(c2oc(-c3cccc4ccccc34)nc2C#N)CC1 | 0% (inactive) |
| Cc1csc(NC(=O)c2sc3nc(-c4cccs4)ccc3c2N)n1 | 5% (inactive) |
| CCOC(=O)c1ccc(N=Cc2nc(-c3ccccc3)oc2OC(C)=O)cc1 | 0% (inactive) |
| O=C(NCC(=O)N(c1cccnc1)C(C(=O)NC1CCCCC1)c1cccnc1)c1ccco1 (stereo not given) | 0% (inactive) |
| O=C(NCCSCc1ccco1)Nc1cccc(Cl)c1 | 3% (inactive) |
| CCCCC(=O)O[C@]1(C(=O)CO)CC[C@H]2[C@@H]3CCC4=CC(=O)CC[C@]4(C)[C@H]3[C@@H](O)C[C@@]21C | 10% (inactive) |
| Cc1nn(-c2ccccc2)c(Cl)c1C(=O)NCC(=O)O | 0% (inactive) |
| CCOc1ccccc1N1CC(O)=C(c2nc3ccccc3s2)C1=N | 9% (inactive) |
